Calls of active or inactive are those of the source. Calls follow the shape of the full dose curve.
Test: qHTS drug screen for cell cycle checkpoint inhibitors in PARPi-resistant BRCA-mutant ovarian cancer cell lines. (AID 1963452)
Conditions: PEO1/OlaR viability, CellTiter-Glo luminescence, 96 h; stronger effect = lower value
In short: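 PEO1, PEO4 and PEO1/OlaR ovarian cancer cells, 600 per well, exposed 96 h at 37C to a dilution series. Viability read by CellTiter-Glo luminescence, normalized to DMSO and empty wells; activity summarized as Z-AUC.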

Row | SMILES | Z-AUC
1 | C[C@@H](NCCCc1cccc(C(F)(F)F)c1)c1cccc2ccccc12 | 0.769 (inactive)
2 | COc1cc(NCc2ccc3nc(N)nc(N)c3c2C)cc(OC)c1OC | 0.262 (inactive)
3 | NC(N)=NC(N)=NCCc1ccccc1 | 1.13 (inactive)
4 | N[C@@H](Cc1ccc(O)c(O)c1)C(=O)O | -0.0147 (inactive)
5 | CNNCc1ccc(C(=O)NC(C)C)cc1 | 1.13 (inactive)
6 | OC(Cn1cncn1)(Cn1cncn1)c1ccc(F)cc1F | -0.0807 (inactive)
7 | CCOC(=O)c1ccc(C#Cc2ccc3c(c2)C(C)(C)CCS3)nc1 | 1.4 (inactive)
8 | O=c1cc(O)c(Cl)c[nH]1 | 1.39 (inactive)
9 | C1CCC(C(CC2CCCCN2)C2CCCCC2)CC1 (stereo not drawn) | -0.764 (inactive)
10 | CCn1cc(C(=O)O)c(=O)c2cc(F)c(N3CCN(C)CC3)cc21 | 1.22 (inactive)
11 | CC(C)NCC(O)c1ccc(NS(C)(=O)=O)cc1 (stereo not drawn) | -0.911 (inactive)
12 | Cc1cccc(N(C)C(=S)Oc2ccc3ccccc3c2)c1 | 0.688 (inactive)
13 | CC(=O)Oc1ccccc1C(=O)Nc1ncc([N+](=O)[O-])s1 | 0.99 (inactive)
14 | CC[C@H](C)C(=O)O[C@H]1C[C@@H](C)C=C2C=C[C@H](C)[C@H](CC[C@@H]3C[C@@H](O)CC(=O)O3)[C@H]21 | 1 (inactive)
15 | CC(C)OC(=O)C(C(=O)OC(C)C)=C1SC=CS1 | 1.21 (inactive)
16 | O=S(=O)(O)CCS | 0.603 (inactive)
17 | Cc1nnc(NS(=O)(=O)c2ccc(N)cc2)s1 | 1.31 (inactive)

Row | SMILES | Z-AUC
18 | CNC1CCCN(c2c(F)cc3c(=O)c(C(=O)O)cn(C4CC4)c3c2OC)C1 (stereo not drawn) | 1.39 (inactive)
19 | S=P(N1CC1)(N1CC1)N1CC1 | 0.79 (inactive)
20 | COc1cc2c(Nc3ccc(Br)cc3F)ncnc2cc1OCC1CCN(C)CC1 | 0.231 (inactive)
21 | O=c1oc2c(O)c(O)cc3c(=O)oc4c(O)c(O)cc1c4c23 | 0.559 (inactive)
22 | N=C(N)c1ccc(OCCCCCOc2ccc(C(=N)N)cc2)cc1 | 0.0445 (inactive)
23 | O=C(O)c1cn(C2CC2)c2cc(N3CCNCC3)c(F)cc2c1=O | 0.135 (inactive)
24 | CCCc1nc(C)c2c(=O)[nH]c(-c3cc(S(=O)(=O)N4CCN(CC)CC4)ccc3OCC)nn12 | 1.15 (inactive)
25 | CC1=CC(=O)c2ccccc2C1=O | 0.899 (inactive)
26 | Nc1[nH]c(=O)ncc1F | 1.66 (inactive)
27 | Nc1nc(N)c2nc(CNc3ccc(C(=O)NC(CCC(=O)O)C(=O)O)cc3)cnc2n1 (stereo not drawn) | 0.0258 (inactive)
28 | Nc1nc(N)nc(-c2cc(Cl)ccc2Cl)n1 | 0.87 (inactive)
29 | CC(C)(Sc1cc(C(C)(C)C)c(O)c(C(C)(C)C)c1)Sc1cc(C(C)(C)C)c(O)c(C(C)(C)C)c1 | 0.926 (inactive)
30 | COc1ccc(-c2ccc3cc(C(=O)O)ccc3c2)cc1C12CC3CC(CC(C3)C1)C2 | 0.117 (inactive)
31 | NCCCC(O)(P(=O)(O)O)P(=O)(O)O | 0.983 (inactive)
32 | COC(=O)Nc1nc2ccc(Sc3ccccc3)cc2[nH]1 | -0.927 (inactive)
33 | CCc1cc(C(N)=S)ccn1 | 0.368 (inactive)
